# Data from PubChem BioAssay (EPA / NIEHS).
# Values joined by “and” are separate entries in the source; they are usually repeats but may differ in a detail not shown here. Identical values can stand only once. More than one record can exist for a structure, and the calls need not agree. Active and inactive are the calls of the source. How the source made its calls: active means hit-call score of the fitted dose curve at least 0.9, where 1 is the maximum; inactive means score below 0.9.
# Columns and labels:
# CD69, CD69 (gene 969) = experiment: BSK_IMphg_CD69: BioMAP Diversity Plus: IMphg Assay for CD69 Biomarker Activity (AID 2284257); conditions: primary human endothelial cells with macrophages
# Procedure, shortened: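 Human venular endothelial cells co-cultured with macrophages; CD69 quantified by ELISA 24 h after compound addition. Activity fitted in the positive direction relative to DMSO baseline; cytotoxicity tracked in parallel cultures via SRB total-protein staining.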
# [1] = read-out: Eotaxin 3, CCL26 (gene 10344); experiment: BSK_BF4T_Eotaxin3: BioMAP Diversity Plus: BF4T Assay for Eotaxin 3 Biomarker Activity (AID 2284258); conditions: primary human bronchial epithelial cells with fibroblasts
# Procedure, shortened: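 Co-culture of human bronchial epithelial cells and dermal fibroblasts, exposed to chemicals for 24 h versus DMSO. Eotaxin-3 quantified by ELISA; cytotoxicity checked in parallel cultures by sulforhodamine B total-protein staining.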
# [2] = read-out: Monocyte Chemoattractant Protein-1 (MCP1), CCL2 (gene 6347); experiment: BSK_BF4T_MCP1: BioMAP Diversity Plus: BF4T Assay for Monocyte Chemoattractant Protein-1 (MCP1) Biomarker Activity (AID 2284259); conditions: primary human bronchial epithelial cells with fibroblasts
# Experimental: (§1) BSK_BF4T is a cell-based, multiplexed-readout assay that uses bronchial epithelial cells and dermal fibroblasts, a human vascular primary cell, with measurements taken at 24 hours after chemical dosing in a microplate: 96-well plate.BSK_BF4T_MCP1 is an assay component measured in the BSK_BF4T assay. It measures MCP-1 antibody related to regulation of gene expression using ELISA technology.Data from the assay component BSK_BF4T_MCP1 was analyzed at the endpoint, BSK_BF4T_MCP1, in the positive analysis fitting direction relative to DMSO as the negative control and baseline of activity. Using a type of binding reporter, gain or loss-of-signal activity can be used to understand protein changes. To generalize the intended target to other relatable targets, this assay endpoint is annotated to the 'cytokine' intended target family, where the subfamily is 'chemotactic factor'.
# The levels of cell surface (or secreted, indicated by the prefix "s") biomarker endpoints were measured by ELISA. Overt cytotoxicity to cells in confluent adherent cultures (all systems other than the BT system) was assessed by measuring total protein levels using sulforhodamine B (SRB) staining in parallel cultures at the time of biomarker measurements, indicated as SRB endpoints. For proliferation assays for adherent cell types, individual cell types are cultured at sub-confluence and relative cell numbers quantified by SRB staining at time points optimized for each system (48 h: 3C and CASM3C systems; 72 h: BT and HDF3CGF systems; 96 h: SAg system). SRB was performed by staining cells with 0.1% SRB after fixation with 10% TCA and reading wells at 560 nm.Viability and proliferation of PBMC (T cells) was quantified by Alamar Blue reduction for the SAg and BT systems. For PBMC viability (referred to as PBMC Cytotoxicity within the assay endpoint names), cells were plated (75,000/well in a 96-well plate) and then chemical samples added for 1 h before addition of activators, SEB and TSST-1 (20 ng/mL final concentration each). Cells were incubated for 90 h. Then, Alamar Blue (20 uL/well) (Invitrogen, Cat DAL1100) was added for 6 h, and the plates were read with a fluorescence microplate reader at 546/580 nm (excitation/emission). For PBMC proliferation, cells were plated and activated as above but incubated for only 16 h prior to addition of Alamar Blue. Plates were read after 6 h.
# [3] = read-out: Intercellular Adhesion Molecule 1 (ICAM1), ICAM1 (gene 3383); experiment: BSK_BF4T_ICAM1: BioMAP Diversity Plus: BF4T Assay for Intercellular Adhesion Molecule 1 (ICAM1) Biomarker Activity (AID 2284260); conditions: primary human bronchial epithelial cells with fibroblasts
# Experimental: as §1, with “plate.BSK_BF4T_ICAM1” for “plate.BSK_BF4T_MCP1”, “ICAM-1” for “MCP-1”, “BSK_BF4T_ICAM1” for “BSK_BF4T_MCP1”, “BSK_BF4T_ICAM1,” for “BSK_BF4T_MCP1,”, “To generalize the intended target to other relatable targets, this assay endpoint is annotated to the 'cytokine' intended target family, where the subfamily is 'chemotactic factor'.” left out
# (§2) The levels of cell surface (or secreted, indicated by the prefix "s") biomarker endpoints were measured by ELISA. Overt cytotoxicity to cells in confluent adherent cultures (all systems other than the BT system) was assessed by measuring total protein levels using sulforhodamine B (SRB) staining in parallel cultures at the time of biomarker measurements, indicated as SRB endpoints. For proliferation assays for adherent cell types, individual cell types are cultured at sub-confluence and relative cell numbers quantified by SRB staining at time points optimized for each system (48 h: 3C and CASM3C systems; 72 h: BT and HDF3CGF systems; 96 h: SAg system). […] Plates were read after 6 h.
# [4] = read-out: Interleukin-8 (IL8), CXCL8 (gene 3576); experiment: BSK_MyoF_IL8: BioMAP Diversity Plus: MyoF Assay for Interleukin-8 (IL8) Biomarker Activity (AID 2284261); conditions: primary human lung fibroblasts
# Procedure, shortened: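 In this multiplexed primary-cell system, fibroblasts from human lung are treated with chemicals, and IL-8 is detected by ELISA at 24 h, with DMSO serving as the negative reference.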
# CD90, THY1 (gene 7070) = experiment: BSK_BF4T_CD90: BioMAP Diversity Plus: BF4T Assay for CD90 Biomarker Activity (AID 2284262); conditions: primary human bronchial epithelial cells with fibroblasts
# Procedure, shortened: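 Co-culture of human bronchial epithelial cells and dermal fibroblasts, 24 h compound exposure. Cell-surface CD90 measured by ELISA relative to DMSO; parallel SRB total-protein staining for cytotoxicity.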
# [5] = read-out: Interleukin-8 (IL8), CXCL8 (gene 3576); experiment: BSK_BF4T_IL8: BioMAP Diversity Plus: BF4T Assay for Interleukin-8 (IL8) Biomarker Activity (AID 2284263); conditions: primary human bronchial epithelial cells with fibroblasts
# Procedure, shortened: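 Human bronchial epithelial cells with dermal fibroblasts co-culture; IL-8 measured by ELISA 24 hours after dosing, fitted vs DMSO. Cytotoxicity tracked in parallel cultures by SRB total-protein staining.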
# [6] = read-out: Interleukin-1 alpha (IL1a), IL1A (gene 3552); experiment: BSK_BF4T_IL1a: BioMAP Diversity Plus: BF4T Assay for Interleukin-1 alpha (IL1a) Biomarker Activity (AID 2284264); conditions: primary human bronchial epithelial cells with fibroblasts
# Procedure, shortened: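 Human bronchial epithelial cells co-cultured with dermal fibroblasts, dosed and read at 24 h. Secreted/surface IL-1α quantified by ELISA; gain-of-signal fitted relative to DMSO baseline. Parallel SRB total-protein staining tracked cytotoxicity.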
# Decorin, DCN (gene 1634) = experiment: BSK_MyoF_Decorin: BioMAP Diversity Plus: MyoF Assay for Decorin Biomarker Activity (AID 2284265); conditions: primary human lung fibroblasts
# Procedure, shortened: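 Lung fibroblast cultures, 24 h chemical exposure. Decorin by ELISA, positive fitting direction, DMSO baseline.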
# KRT18 (gene 3875) = experiment: BSK_BF4T_Keratin818: BioMAP Diversity Plus: BF4T Assay for Keratin 818 Biomarker Activity (AID 2284266); conditions: primary human bronchial epithelial cells with fibroblasts
# Experimental: BSK_BF4T is a cell-based, multiplexed-readout assay that uses bronchial epithelial cells and dermal fibroblasts, a human vascular primary cell, with measurements taken at 24 hours after chemical dosing in a microplate: 96-well plate.BSK_BF4T_Keratin818 is an assay component measured in the BSK_BF4T assay. It measures Keratin 8/18 antibody related to regulation of gene expression using ELISA technology.Data from the assay component BSK_BF4T_Keratin818 was analyzed at the endpoint, BSK_BF4T_Keratin818, in the positive analysis fitting direction relative to DMSO as the negative control and baseline of activity. […]
# as §2
Structure (SMILES),"AC50 (CD69, CD69 (gene 969))","outcome (CD69, CD69 (gene 969))",AC50 [1],outcome [1],AC50 [2],outcome [2],outcome [3],outcome [4],"outcome (CD90, THY1 (gene 7070))",outcome [5],outcome [6],"outcome (Decorin, DCN (gene 1634))",outcome (KRT18 (gene 3875))
O=S(=O)(O)C(F)(F)C(F)(F)C(F)(F)C(F)(F)C(F)(F)C(F)(F)C(F)(F)C(F)(F)F,30 µM (active),inactive,17.2 µM (active) and 1.82 µM (active),inactive,44.6 µM (active),inactive,inactive,inactive,inactive,inactive,inactive,inactive,inactive
ClC1C(Cl)C(Cl)C(Cl)C(Cl)C1Cl (stereo unspecified),–,–,–,–,–,–,–,inactive,–,–,–,inactive,–
O=C(O)C(F)(F)C(F)(F)C(F)(F)C(F)(F)C(F)(F)C(F)(F)C(F)(F)F,–,inactive,–,inactive,50.1 µM (active),inactive,inactive,inactive,inactive,inactive,inactive,inactive,inactive
